# Data from PubChem BioAssay (NCATS).
# Records with an inconclusive call do not appear. Values without a mark were called inactive. Activity calls are given as the source filed them. Calls come from the whole dose curve; as a rule, active = well fitted activation curve with a large enough effect; inconclusive = small, poorly fitted or top-dose-only effect; inactive = no such curve, though single readings can be large or run the other way.
# Target: Arylsulfatase A (Homo sapiens) (UniProt P15289)
# Test: qHTS screen for enhancers of Arylsulfatase A (ASA1): LOPAC Validation Assay (AID 720538); for activity change, positive = activation: 0% is about no effect
# Conditions: ASA enzyme activity, LOPAC qHTS enhancer assay; series mostly up to 57.5 µM; activity change, positive = activation: at the top concentration
# Excerpt: Lysosomal storage diseases (LSDs) are caused by genetic mutations in genes encoding proteins important for normal lysosomal function. In affected patients, symptoms are usually not manifested unless the mutations result in more than 90% reduction of enzymatic activity of a specific lysosomal enzyme. […] Small molecules could function as enzyme enhancement agents by binding to and stabilizing mutant misfolded proteins in the endoplasmic reticulum (ER), allowing them to evade the ER associated degradation (ERAD), and eventually reach the lysosome. Moreover, small molecules is hypothesized to be able to enhance the residual activity of deficient lysosomal enzyme by either interacting directly with the mutant enzyme or indirectly by acting in different cellular pathways; resulting to increased levels of the mutant and partially functional protein in the lysosomal compartment.
# A cell based assay in 1536 well plate format was developed to evaluate activity of the lysosomal sulfatase ASA1 enzyme. ASA1 is deficient in metachromatic leukodystrophy (MLD), an LSD characterized by progressive neurodegeneration for which specific treatment is not available. Compounds that are active may therefore have some therapeutic application for this disease. This assay was used to validate the ASA1 qHTS using the Sigma LOPAC library. In this assay increase in signal = enhanced ASA1 activity. Activation is the desired outcome for this assay.
# NIH Chemical Genomics Center [NCGC]
# NIH Molecular Libraries Probe Centers Network [MLPCN]
# Assay Submitter (PI): Gustavo Maegawa, Johns Hopkins University School of Medicine
# [2] Gieselmann V, et al. Acta Paediatr Suppl. 2008; 97: 15-21
# Four microliter (~8,000 cells/well) of SV40-transformed skin fibroblasts from an MLD patient (ASA-I179S) were seeded into a 1,536 solid white plate. Cells were left to adhere for 6 hrs, followed by addition of 23 nL of compounds. Cells were incubated with compounds for 48h at 37 degree C and 5% CO2. Four microliter of 1 mM pNCS substrate/lysis buffer (0.5mM pNCS final concentration) was added and incubated for 14h at room temperature. To stop the reaction, […] of 5 N of NaOH (1N NaOH final concentration) was then added and fluorescence was measured using the ViewLux plate reader (Ex=525 nm; Em=598 nm).
# Arylsulfatase A (Homo sapiens), sequence (P15289 whole entry, looked up): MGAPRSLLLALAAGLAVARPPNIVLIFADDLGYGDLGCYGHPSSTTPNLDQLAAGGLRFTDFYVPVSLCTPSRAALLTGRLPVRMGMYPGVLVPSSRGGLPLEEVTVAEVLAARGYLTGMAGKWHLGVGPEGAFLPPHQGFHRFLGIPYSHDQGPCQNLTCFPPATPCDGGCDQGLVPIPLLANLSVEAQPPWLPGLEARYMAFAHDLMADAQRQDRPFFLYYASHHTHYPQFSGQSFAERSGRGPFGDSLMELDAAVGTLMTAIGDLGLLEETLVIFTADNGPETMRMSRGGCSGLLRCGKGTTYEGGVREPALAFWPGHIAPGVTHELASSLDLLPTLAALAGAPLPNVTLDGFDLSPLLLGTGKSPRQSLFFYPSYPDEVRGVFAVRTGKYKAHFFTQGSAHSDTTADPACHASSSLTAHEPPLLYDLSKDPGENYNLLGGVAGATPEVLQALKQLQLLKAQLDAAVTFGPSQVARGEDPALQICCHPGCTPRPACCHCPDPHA
SMILES,"activity change, positive = activation [%]",outcome
CC1CC2C3CCC4=CC(=O)C=C[C@]4(C)[C@@]3(F)[C@@H](O)C[C@]2(C)[C@@]1(O)C(=O)CO (stereo partly drawn),18.6,–
N[C@@H](Cc1ccc(O)c(O)c1)C(=O)O,-44.1,–
CCN(CC)CC#CCOC(=O)C(O)(c1ccccc1)C1CCCCC1 (stereo not drawn),-17.3,–
CCN(CC)CCn1c(=O)c(Cc2ccc(OC)cc2)nc2ccccc21,–,inactive
COc1cc2ncnc(Nc3cccc(Cl)c3)c2cc1OC,-20.2,–
CCCCS(=N)(=O)CCC(N)C(=O)O (stereo not drawn),16.1,–
OCc1ccc(-c2nn(Cc3ccccc3)c3ccccc23)o1,-33.5,–
Cc1ccc(S(=O)(=O)N[C@@H](Cc2ccccc2)C(=O)CCl)cc1,–,inactive
COc1cc2nc(N3CCCN(C)CC3)nc(NC3CCN(Cc4ccccc4)CC3)c2cc1OC,–,inactive
CC(C)NCC(O)c1ccc(NS(C)(=O)=O)cc1 (stereo not drawn),-16.9,–
CCN1CCCC1CNC(=O)c1cc(S(N)(=O)=O)ccc1OC (stereo not drawn),-54.7,–
NC(=O)c1cccc(N)c1,–,inactive
CC1=C(C(=O)O)N2C(=O)[C@@H](NC(=O)C(N)c3ccccc3)[C@H]2SC1 (stereo partly drawn),–,inactive
